Key:
Assay in all cases: PBM binding z-score (relative to random genomic background probes); higher = stronger binding; sequences stand for … in GC…GCGATTGACAGCGTAGAATGAAGG
[1] = system: FXR:RXRa (NR concentration 270 nM, RXRa partner concentration 90 nM)
Outline: (§1)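 Scanned fluorescence from custom Agilent 4×180K protein-binding microarrays was regression-normalized. Binding z-scores use random background probes as reference. Ligand-free nuclear receptor dimers were incubated on the arrays for 1 h and detected with antibodies against each partner (one per run).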

[2] = system: LXRa:RXRa (NR concentration 270 nM, RXRa partner concentration 90 nM)
Outline: as §1

[3] = system: LXRa homodimer (NR concentration 270 nM)
Outline: as §1

[4] = system: LXRb:RXRa (NR concentration 270 nM, RXRa partner concentration 90 nM)
Outline: as §1

[5] = system: LXRb homodimer (NR concentration 270 nM)
Outline: as §1

[6] = system: PPARa:RXRa (NR concentration 270 nM, RXRa partner concentration 90 nM)
Outline: as §1

[7] = system: PPARg:RXRa (NR concentration 180 nM, RXRa partner concentration 90 nM)
Outline: as §1

[8] = system: PPARg:RXRa 270nM:90nM, anti-RXR (NR concentration 270 nM, RXRa partner concentration 90 nM)
Outline: as §1

[9] = system: PPARg:RXRa 30nM:10nM, anti-RXR (NR concentration 30 nM, RXRa partner concentration 10 nM)
Outline: as §1

[10] = system: PPARg:RXRa 90nM:30nM, anti-RXR (NR concentration 90 nM, RXRa partner concentration 30 nM)
Outline: as §1

[11] = system: PPARg:RXRa DBDmut IVT, anti-RXR (DBD mutation: RXRa K156A/R161A, NR concentration 270 nM, RXRa partner concentration 90 nM)
Outline: as §1

[12] = system: PPARg:RXRa IVT, anti-PPARg (NR concentration 270 nM, RXRa partner concentration 90 nM)
Outline: as §1

[13] = system: PPARg DBDmut:RXRa IVT, anti-PPARg (DBD mutation: PPARg1 K132A/R137A, NR concentration 270 nM, RXRa partner concentration 90 nM)
Outline: as §1

[14] = system: PPARg DBDmut IVT, anti-PPARg (DBD mutation: PPARg1 K132A/R137A, NR concentration 270 nM)
Outline: as §1

[15] = system: PPARg homodimer (NR concentration 180 nM)
Outline: as §1

[16] = system: PXR:RXRa (NR concentration 270 nM, RXRa partner concentration 90 nM)
Outline: as §1

[17] = system: PXR homodimer (NR concentration 270 nM)
Outline: as §1

[18] = system: RARa:RXR (NR concentration 270 nM, RXRa partner concentration 90 nM)
Outline: as §1

[19] = system: RARa homodimer (NR concentration 270 nM)
Outline: as §1

[20] = system: RARb:RXRa (NR concentration 270 nM, RXRa partner concentration 90 nM)
Outline: as §1

GCTCGGAGGATAAGGTCAGAGCTTTGTCCGTAGA
PBM binding z-score [1]: 2.22 | PBM binding z-score [2]: 1.66 | PBM binding z-score [3]: -0.483 | PBM binding z-score [4]: 1.26 | PBM binding z-score [5]: -1.34 | PBM binding z-score [6]: 2.62 | PBM binding z-score [7]: 0.136 | PBM binding z-score [8]: 1.3 | PBM binding z-score [9]: -0.139 | PBM binding z-score [10]: 0.94 | PBM binding z-score [11]: -0.248 | PBM binding z-score [12]: 0.29 | PBM binding z-score [13]: -0.531 | PBM binding z-score [14]: -1.51 | PBM binding z-score [15]: 0.565 | PBM binding z-score [16]: 1.86 | PBM binding z-score [17]: -0.244 | PBM binding z-score [18]: 2.62 | PBM binding z-score [19]: -0.904 | PBM binding z-score [20]: 3.29

ACTAGCAGGCCAAGGGCCACTCAAGATTAGTCCG
PBM binding z-score [1]: -0.56 | PBM binding z-score [2]: -0.559 | PBM binding z-score [3]: -0.856 | PBM binding z-score [4]: -1 | PBM binding z-score [5]: -1.27 | PBM binding z-score [6]: 0.699 | PBM binding z-score [7]: 2.13 | PBM binding z-score [8]: 3.13 | PBM binding z-score [9]: 1.28 | PBM binding z-score [10]: 2.51 | PBM binding z-score [11]: 0.244 | PBM binding z-score [12]: 0.822 | PBM binding z-score [13]: -0.352 | PBM binding z-score [14]: -1.82 | PBM binding z-score [15]: -0.633 | PBM binding z-score [16]: -0.879 | PBM binding z-score [17]: -0.75 | PBM binding z-score [18]: -0.678 | PBM binding z-score [19]: -0.685 | PBM binding z-score [20]: 0.884

CCTAGTTGGTCATGAGGTCACACACCGGATATGA
PBM binding z-score [1]: 4.57 | PBM binding z-score [2]: 4.17 | PBM binding z-score [3]: 2.56 | PBM binding z-score [4]: 4 | PBM binding z-score [5]: 0.753 | PBM binding z-score [6]: 4.65 | PBM binding z-score [7]: 4.15 | PBM binding z-score [8]: 4.5 | PBM binding z-score [9]: 2.25 | PBM binding z-score [10]: 3.46 | PBM binding z-score [11]: 2.85 | PBM binding z-score [12]: 4.41 | PBM binding z-score [13]: 1.13 | PBM binding z-score [14]: 0.4 | PBM binding z-score [15]: 4.56 | PBM binding z-score [16]: 5.34 | PBM binding z-score [17]: 2.23 | PBM binding z-score [18]: 5.4 | PBM binding z-score [19]: 2.94 | PBM binding z-score [20]: 4.14

GCGACTGGGGCATCAGCATGTTACCATAACTTAA
PBM binding z-score [1]: -0.56 | PBM binding z-score [2]: -0.551 | PBM binding z-score [3]: -0.462 | PBM binding z-score [4]: 0.363 | PBM binding z-score [5]: -0.493 | PBM binding z-score [6]: 0.258 | PBM binding z-score [7]: 0.836 | PBM binding z-score [8]: 0.643 | PBM binding z-score [9]: -0.13 | PBM binding z-score [10]: -0.0118 | PBM binding z-score [11]: 3.55 | PBM binding z-score [12]: 2.94 | PBM binding z-score [13]: -0.0811 | PBM binding z-score [14]: -0.739 | PBM binding z-score [15]: -0.0822 | PBM binding z-score [16]: -0.238 | PBM binding z-score [17]: -0.758 | PBM binding z-score [18]: -0.253 | PBM binding z-score [19]: -0.423 | PBM binding z-score [20]: 0.376

TCAAACAGGTGAAGGTAACTCAGGTACGCAGTCG
PBM binding z-score [1]: 1.02 | PBM binding z-score [2]: 1.85 | PBM binding z-score [3]: 0.0857 | PBM binding z-score [4]: 1.22 | PBM binding z-score [5]: -0.218 | PBM binding z-score [6]: 1.61 | PBM binding z-score [7]: 0.959 | PBM binding z-score [8]: 2.43 | PBM binding z-score [9]: 4.26 | PBM binding z-score [10]: 3.48 | PBM binding z-score [11]: 3.03 | PBM binding z-score [12]: 1.6 | PBM binding z-score [13]: 0.098 | PBM binding z-score [14]: 0.184 | PBM binding z-score [15]: 0.662 | PBM binding z-score [16]: 0.812 | PBM binding z-score [17]: 0.0874 | PBM binding z-score [18]: 1.19 | PBM binding z-score [19]: 0.552 | PBM binding z-score [20]: 1.26

CCTTACGGGTCACTCCAGGGTATAGCATCGGAGT
PBM binding z-score [1]: 4.69 | PBM binding z-score [2]: 6.8 | PBM binding z-score [3]: 0.368 | PBM binding z-score [4]: 3.85 | PBM binding z-score [5]: -0.114 | PBM binding z-score [6]: 4.27 | PBM binding z-score [7]: 3.23 | PBM binding z-score [8]: 3.68 | PBM binding z-score [9]: 1.19 | PBM binding z-score [10]: 2.52 | PBM binding z-score [11]: 2.07 | PBM binding z-score [12]: 3.17 | PBM binding z-score [13]: -0.61 | PBM binding z-score [14]: -0.915 | PBM binding z-score [15]: 2.12 | PBM binding z-score [16]: 3.89 | PBM binding z-score [17]: 0.022 | PBM binding z-score [18]: 3.65 | PBM binding z-score [19]: -0.123 | PBM binding z-score [20]: 3.54

ATCTCTAGGTAAGACTCGGTTCAGTGAAGAACGC
PBM binding z-score [1]: 0.472 | PBM binding z-score [2]: 0.583 | PBM binding z-score [3]: 0.614 | PBM binding z-score [4]: 0.263 | PBM binding z-score [5]: 1.07 | PBM binding z-score [6]: -0.0579 | PBM binding z-score [7]: -0.0197 | PBM binding z-score [8]: 0.126 | PBM binding z-score [9]: 0.0672 | PBM binding z-score [10]: 0.278 | PBM binding z-score [11]: 2.07 | PBM binding z-score [12]: 1.14 | PBM binding z-score [13]: 0.784 | PBM binding z-score [14]: 0.701 | PBM binding z-score [15]: 0.702 | PBM binding z-score [16]: 0.669 | PBM binding z-score [17]: 1.18 | PBM binding z-score [18]: 0.0867 | PBM binding z-score [19]: 1.5 | PBM binding z-score [20]: 0.192

TCCAGCAGGCCAGAGGGTCACTCAAGAGGTACGG
PBM binding z-score [1]: 0.97 | PBM binding z-score [2]: 1.16 | PBM binding z-score [3]: -0.45 | PBM binding z-score [4]: 1.18 | PBM binding z-score [5]: -1.14 | PBM binding z-score [6]: 2.23 | PBM binding z-score [7]: 0.983 | PBM binding z-score [8]: 1.87 | PBM binding z-score [9]: 1.59 | PBM binding z-score [10]: 1.79 | PBM binding z-score [11]: 0.933 | PBM binding z-score [12]: 0.217 | PBM binding z-score [13]: -0.437 | PBM binding z-score [14]: -1.27 | PBM binding z-score [15]: 0.577 | PBM binding z-score [16]: 1.45 | PBM binding z-score [17]: -0.376 | PBM binding z-score [18]: 2.3 | PBM binding z-score [19]: -0.207 | PBM binding z-score [20]: 2.2

ACTAGCAGGCCAATTTTGGGTCACTCAAACAAAG
PBM binding z-score [1]: 0.105 | PBM binding z-score [2]: 0.0624 | PBM binding z-score [3]: 0.139 | PBM binding z-score [4]: 0.747 | PBM binding z-score [5]: -0.68 | PBM binding z-score [6]: 1.8 | PBM binding z-score [7]: 0.396 | PBM binding z-score [8]: 0.508 | PBM binding z-score [9]: -0.304 | PBM binding z-score [10]: -0.0238 | PBM binding z-score [11]: 1.13 | PBM binding z-score [12]: 1.84 | PBM binding z-score [13]: 0.126 | PBM binding z-score [14]: -0.427 | PBM binding z-score [15]: 0.323 | PBM binding z-score [16]: 0.759 | PBM binding z-score [17]: -0.305 | PBM binding z-score [18]: 1.38 | PBM binding z-score [19]: -0.793 | PBM binding z-score [20]: 1.45

Reference: the supplement of paper PMC6555819
